# Columns and labels:
# Assay in all cases: DAPPL (digital affinity profiling via proximity ligation, sequencing); 10 mM Tris-HCl pH 7.5, 50 mM NaCl, 1 mM DTT, 4% glycerol, room temperature, 30 min; GST-TFs on glutathione beads, 16-mer random dsDNA library, 0.1% formaldehyde crosslink after washing; high values mean tight binding
# FEV = target: T1, FEV (Homo sapiens, UniProt Q99581 1-238); conditions: protein: recombinant; tags: N-terminal GST; dsDNA, one strand shown
# T1 sequence: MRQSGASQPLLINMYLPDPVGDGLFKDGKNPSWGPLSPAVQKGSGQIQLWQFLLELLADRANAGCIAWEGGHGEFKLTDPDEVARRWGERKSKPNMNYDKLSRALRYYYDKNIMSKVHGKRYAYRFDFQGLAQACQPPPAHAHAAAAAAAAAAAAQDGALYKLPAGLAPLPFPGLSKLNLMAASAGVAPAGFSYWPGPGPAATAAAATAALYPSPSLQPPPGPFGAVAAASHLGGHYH
# Summary of the method: (§1)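 Human transcription factors were made in yeast as GST fusions, captured on glutathione beads and barcoded with DNA. With a tag-only sample included, the pool was incubated with 200 nmole of a random double-stranded 16-mer DNA library in Tris/NaCl/DTT/glycerol buffer at room temperature for 30 min, then crosslinked with 0.1% formaldehyde after washing, ligated by proximity, amplified and sequenced. For binding signal, each hexamer's read frequency for a factor is divided by its frequency for the tag-only sample.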
# ETV5 = ETV5 (Homo sapiens, UniProt P41161 1-510); conditions: protein: recombinant; tags: N-terminal GST; dsDNA, one strand shown
# Chain of ETV5 (P41161 whole entry): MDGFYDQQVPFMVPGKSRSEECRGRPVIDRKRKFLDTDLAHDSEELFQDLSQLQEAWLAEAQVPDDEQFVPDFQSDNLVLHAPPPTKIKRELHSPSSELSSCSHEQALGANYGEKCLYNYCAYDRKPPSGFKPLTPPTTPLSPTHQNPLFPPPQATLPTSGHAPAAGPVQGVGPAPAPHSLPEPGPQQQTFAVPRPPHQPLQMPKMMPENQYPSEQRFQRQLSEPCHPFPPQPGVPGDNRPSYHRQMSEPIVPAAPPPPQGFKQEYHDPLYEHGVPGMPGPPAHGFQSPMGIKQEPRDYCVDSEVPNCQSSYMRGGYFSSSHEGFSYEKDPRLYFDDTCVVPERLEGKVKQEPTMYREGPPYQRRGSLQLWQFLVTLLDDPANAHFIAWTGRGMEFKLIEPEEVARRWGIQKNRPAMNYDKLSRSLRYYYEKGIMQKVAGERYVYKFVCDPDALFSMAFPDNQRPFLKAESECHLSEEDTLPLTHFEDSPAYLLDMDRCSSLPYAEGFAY
# Summary of the method: as §1
# HSF1 = HSF1 (Homo sapiens, UniProt Q00613 1-529); conditions: protein: recombinant; tags: N-terminal GST; chain copies: 3; dsDNA, one strand shown
# Chain of HSF1 (Q00613 whole entry): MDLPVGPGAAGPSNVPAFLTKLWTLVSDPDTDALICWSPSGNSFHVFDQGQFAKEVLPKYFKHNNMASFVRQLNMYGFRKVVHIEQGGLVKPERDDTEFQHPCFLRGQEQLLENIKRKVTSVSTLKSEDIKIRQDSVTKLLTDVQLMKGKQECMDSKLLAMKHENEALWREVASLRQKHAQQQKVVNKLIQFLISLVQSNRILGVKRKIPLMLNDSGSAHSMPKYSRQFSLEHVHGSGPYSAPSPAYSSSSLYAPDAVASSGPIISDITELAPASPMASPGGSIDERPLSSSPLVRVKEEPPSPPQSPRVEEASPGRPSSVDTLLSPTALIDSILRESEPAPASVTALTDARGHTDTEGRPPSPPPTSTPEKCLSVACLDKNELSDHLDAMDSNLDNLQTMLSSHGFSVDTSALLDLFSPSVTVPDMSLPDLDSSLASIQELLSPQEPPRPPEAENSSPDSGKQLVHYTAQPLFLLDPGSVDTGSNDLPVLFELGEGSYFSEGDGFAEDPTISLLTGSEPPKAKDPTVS
# Summary of the method: as §1
# SPIC = target: T2, SPIC (Homo sapiens, UniProt Q8N5J4 1-248); conditions: protein: recombinant; tags: N-terminal GST; dsDNA, one strand shown
# T2 sequence: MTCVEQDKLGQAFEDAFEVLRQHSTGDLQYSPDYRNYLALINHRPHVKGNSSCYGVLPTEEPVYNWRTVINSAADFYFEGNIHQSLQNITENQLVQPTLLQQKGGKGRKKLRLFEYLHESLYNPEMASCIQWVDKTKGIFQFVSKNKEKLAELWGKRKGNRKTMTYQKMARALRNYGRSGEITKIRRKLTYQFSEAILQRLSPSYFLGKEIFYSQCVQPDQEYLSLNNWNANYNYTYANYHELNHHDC
# Summary of the method: as §1
# ELF4 = ELF4 (Homo sapiens, UniProt Q99607 1-663); conditions: protein: recombinant; tags: N-terminal GST; dsDNA, one strand shown
# Chain of ELF4 (Q99607 whole entry): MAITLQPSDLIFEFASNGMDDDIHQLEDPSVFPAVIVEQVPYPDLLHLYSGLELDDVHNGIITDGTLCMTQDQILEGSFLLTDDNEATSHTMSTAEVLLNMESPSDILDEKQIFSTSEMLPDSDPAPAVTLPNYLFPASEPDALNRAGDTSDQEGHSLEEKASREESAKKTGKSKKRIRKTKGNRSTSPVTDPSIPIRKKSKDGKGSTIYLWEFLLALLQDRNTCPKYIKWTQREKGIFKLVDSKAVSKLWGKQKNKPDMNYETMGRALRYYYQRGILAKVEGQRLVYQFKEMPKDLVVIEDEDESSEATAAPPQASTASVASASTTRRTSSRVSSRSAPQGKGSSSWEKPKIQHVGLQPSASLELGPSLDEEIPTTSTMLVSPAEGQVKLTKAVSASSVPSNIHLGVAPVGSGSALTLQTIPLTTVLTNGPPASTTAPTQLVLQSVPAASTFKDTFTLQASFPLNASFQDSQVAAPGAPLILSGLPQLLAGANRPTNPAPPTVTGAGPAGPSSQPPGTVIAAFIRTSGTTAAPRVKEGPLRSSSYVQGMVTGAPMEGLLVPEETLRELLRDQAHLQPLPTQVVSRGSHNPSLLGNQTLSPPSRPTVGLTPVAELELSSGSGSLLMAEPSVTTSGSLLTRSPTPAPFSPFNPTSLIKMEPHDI
# Summary of the method: as §1
# ELK4 = target: T3, ELK4 (Homo sapiens, UniProt P28324-2 1-405); conditions: protein: recombinant; tags: N-terminal GST; dsDNA, one strand shown
# T3 sequence: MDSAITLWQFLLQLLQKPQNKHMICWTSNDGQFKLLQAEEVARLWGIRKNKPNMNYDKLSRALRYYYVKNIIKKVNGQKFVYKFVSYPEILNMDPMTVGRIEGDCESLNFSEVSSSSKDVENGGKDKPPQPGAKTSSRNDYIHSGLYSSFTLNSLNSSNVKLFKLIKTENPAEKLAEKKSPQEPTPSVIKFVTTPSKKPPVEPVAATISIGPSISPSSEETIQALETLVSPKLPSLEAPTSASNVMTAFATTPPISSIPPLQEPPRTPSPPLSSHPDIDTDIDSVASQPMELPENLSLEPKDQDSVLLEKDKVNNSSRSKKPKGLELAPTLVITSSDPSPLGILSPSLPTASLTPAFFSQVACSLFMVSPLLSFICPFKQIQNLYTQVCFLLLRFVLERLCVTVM
# Summary of the method: as §1
# ETV2 = target: T4, ETV2 (Homo sapiens, UniProt O00321 1-342); conditions: protein: recombinant; tags: N-terminal GST; dsDNA, one strand shown
# T4 sequence: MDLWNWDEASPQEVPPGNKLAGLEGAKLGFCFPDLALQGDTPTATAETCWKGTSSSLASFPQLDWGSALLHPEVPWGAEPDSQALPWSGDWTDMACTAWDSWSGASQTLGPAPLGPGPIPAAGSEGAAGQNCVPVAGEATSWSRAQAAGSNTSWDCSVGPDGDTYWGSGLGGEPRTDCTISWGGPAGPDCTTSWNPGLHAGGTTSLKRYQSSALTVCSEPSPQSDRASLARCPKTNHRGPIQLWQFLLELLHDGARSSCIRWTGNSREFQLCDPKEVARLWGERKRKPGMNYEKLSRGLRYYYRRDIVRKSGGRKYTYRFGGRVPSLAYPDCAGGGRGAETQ
# Summary of the method: as §1
# ELF3 = target: T5, ELF3 (Homo sapiens, UniProt P78545 1-371); conditions: protein: recombinant; tags: N-terminal GST; dsDNA, one strand shown
# T5 sequence: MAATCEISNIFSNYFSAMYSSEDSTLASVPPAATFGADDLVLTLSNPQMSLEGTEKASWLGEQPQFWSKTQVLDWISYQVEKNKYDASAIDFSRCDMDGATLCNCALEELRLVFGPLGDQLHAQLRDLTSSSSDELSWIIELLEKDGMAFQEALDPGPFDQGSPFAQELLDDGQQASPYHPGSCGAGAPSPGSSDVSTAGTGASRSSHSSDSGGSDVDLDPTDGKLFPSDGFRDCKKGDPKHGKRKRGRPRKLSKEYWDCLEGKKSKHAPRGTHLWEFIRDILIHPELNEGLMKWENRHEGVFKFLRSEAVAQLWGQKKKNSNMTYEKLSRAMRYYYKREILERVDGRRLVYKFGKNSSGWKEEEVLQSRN
# Summary of the method: as §1
# CRX = CRX (Homo sapiens, UniProt O43186 1-299); conditions: protein: recombinant; tags: N-terminal GST; dsDNA, one strand shown
# Chain of CRX (O43186 whole entry): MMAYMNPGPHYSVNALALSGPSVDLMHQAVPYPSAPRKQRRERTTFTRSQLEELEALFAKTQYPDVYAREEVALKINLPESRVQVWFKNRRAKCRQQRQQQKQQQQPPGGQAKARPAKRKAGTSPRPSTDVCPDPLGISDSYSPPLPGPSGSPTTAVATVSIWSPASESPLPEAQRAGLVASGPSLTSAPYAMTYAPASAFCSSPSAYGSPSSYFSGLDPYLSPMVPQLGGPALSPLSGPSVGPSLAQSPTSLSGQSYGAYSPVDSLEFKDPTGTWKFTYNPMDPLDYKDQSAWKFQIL
# Summary of the method: as §1
# ETV1 = ETV1 (Homo sapiens, UniProt P50549 1-477); conditions: protein: recombinant; tags: N-terminal GST; dsDNA, one strand shown
# Chain of ETV1 (P50549 whole entry): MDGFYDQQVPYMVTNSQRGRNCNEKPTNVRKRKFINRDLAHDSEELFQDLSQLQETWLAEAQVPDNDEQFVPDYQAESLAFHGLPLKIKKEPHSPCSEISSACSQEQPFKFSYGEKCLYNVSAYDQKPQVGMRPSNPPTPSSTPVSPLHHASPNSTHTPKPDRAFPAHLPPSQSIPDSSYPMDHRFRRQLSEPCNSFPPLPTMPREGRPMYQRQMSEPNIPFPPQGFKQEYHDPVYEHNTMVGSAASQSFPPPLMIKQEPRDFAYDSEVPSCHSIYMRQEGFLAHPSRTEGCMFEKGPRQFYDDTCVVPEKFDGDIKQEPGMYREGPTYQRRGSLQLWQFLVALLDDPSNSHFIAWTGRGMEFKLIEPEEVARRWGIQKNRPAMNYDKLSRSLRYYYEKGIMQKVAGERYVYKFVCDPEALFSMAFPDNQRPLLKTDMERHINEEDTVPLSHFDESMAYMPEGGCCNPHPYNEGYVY
# Summary of the method: as §1
# ERF = target: T6, ERF (Homo sapiens, UniProt P50548 1-548); conditions: protein: recombinant; tags: N-terminal GST; dsDNA, one strand shown
# T6 sequence: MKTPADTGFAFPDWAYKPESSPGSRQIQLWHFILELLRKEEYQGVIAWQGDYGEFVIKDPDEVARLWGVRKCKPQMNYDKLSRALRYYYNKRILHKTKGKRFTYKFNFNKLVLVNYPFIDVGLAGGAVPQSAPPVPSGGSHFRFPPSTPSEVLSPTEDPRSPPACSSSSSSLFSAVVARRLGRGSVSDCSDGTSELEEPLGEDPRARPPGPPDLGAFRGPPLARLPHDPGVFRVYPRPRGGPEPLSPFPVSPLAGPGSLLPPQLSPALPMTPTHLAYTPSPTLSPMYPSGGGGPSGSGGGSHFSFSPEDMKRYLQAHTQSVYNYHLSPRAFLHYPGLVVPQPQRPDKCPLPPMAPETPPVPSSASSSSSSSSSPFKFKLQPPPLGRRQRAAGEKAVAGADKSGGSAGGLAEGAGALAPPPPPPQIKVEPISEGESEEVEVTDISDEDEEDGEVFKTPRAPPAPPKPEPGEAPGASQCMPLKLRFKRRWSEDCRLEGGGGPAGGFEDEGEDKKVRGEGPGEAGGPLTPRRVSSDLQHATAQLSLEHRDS
# Summary of the method: as §1
# ETV3L = target: T7, ETV3L (Homo sapiens, UniProt Q6ZN32 1-361); conditions: protein: recombinant; tags: N-terminal GST; dsDNA, one strand shown
# T7 sequence: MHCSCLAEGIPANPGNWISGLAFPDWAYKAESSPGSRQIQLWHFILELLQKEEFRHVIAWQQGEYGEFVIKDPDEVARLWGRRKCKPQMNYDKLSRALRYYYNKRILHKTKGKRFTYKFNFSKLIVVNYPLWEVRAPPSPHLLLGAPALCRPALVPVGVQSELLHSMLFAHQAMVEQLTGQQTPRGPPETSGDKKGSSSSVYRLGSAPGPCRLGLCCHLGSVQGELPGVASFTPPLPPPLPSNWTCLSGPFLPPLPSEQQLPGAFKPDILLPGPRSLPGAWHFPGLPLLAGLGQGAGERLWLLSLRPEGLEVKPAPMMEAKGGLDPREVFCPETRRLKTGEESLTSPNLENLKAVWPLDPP
# Summary of the method: as §1
# ETS2 = target: T8, ETS2 (Homo sapiens, UniProt P15036 1-469); conditions: protein: recombinant; tags: N-terminal GST; dsDNA, one strand shown
# T8 sequence: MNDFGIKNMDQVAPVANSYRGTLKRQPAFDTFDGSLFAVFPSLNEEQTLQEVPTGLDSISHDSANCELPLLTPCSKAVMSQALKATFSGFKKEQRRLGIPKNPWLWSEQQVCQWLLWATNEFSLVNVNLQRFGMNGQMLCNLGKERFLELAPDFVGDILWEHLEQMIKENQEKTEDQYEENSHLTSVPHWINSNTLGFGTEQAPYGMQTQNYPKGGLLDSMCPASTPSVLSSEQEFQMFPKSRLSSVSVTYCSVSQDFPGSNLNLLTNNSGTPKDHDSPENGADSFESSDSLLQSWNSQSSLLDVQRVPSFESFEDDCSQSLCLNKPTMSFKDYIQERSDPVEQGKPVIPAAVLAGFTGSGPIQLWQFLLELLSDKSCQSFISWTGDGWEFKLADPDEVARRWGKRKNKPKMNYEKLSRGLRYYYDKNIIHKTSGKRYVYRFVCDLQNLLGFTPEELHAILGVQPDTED
# Summary of the method: as §1
# SPDEF = target: T9, SPDEF (Homo sapiens, UniProt O95238 1-335); conditions: protein: recombinant; tags: N-terminal GST; dsDNA, one strand shown
# T9 sequence: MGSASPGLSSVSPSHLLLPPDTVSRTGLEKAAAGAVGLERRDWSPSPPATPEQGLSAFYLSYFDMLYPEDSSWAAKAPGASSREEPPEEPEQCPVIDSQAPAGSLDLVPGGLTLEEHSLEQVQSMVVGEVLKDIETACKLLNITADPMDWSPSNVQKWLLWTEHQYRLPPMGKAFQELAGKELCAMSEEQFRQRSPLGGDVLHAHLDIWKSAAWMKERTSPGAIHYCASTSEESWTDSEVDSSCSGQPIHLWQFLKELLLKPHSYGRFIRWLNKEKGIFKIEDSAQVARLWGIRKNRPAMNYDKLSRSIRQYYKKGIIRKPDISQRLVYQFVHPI
# Summary of the method: as §1
# ETV7 = target: T10, ETV7 (Homo sapiens, UniProt Q9Y603 1-341); conditions: protein: recombinant; tags: N-terminal GST; dsDNA, one strand shown
# T10 sequence: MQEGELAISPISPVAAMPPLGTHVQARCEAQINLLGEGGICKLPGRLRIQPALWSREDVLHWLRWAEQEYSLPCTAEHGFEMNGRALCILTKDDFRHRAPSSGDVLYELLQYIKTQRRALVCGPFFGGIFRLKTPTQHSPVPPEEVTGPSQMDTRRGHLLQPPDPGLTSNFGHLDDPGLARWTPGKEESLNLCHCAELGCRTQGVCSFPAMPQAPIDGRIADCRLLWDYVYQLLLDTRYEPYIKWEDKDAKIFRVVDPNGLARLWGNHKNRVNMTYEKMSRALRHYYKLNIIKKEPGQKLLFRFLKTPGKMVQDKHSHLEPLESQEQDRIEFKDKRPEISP
# Summary of the method: as §1
# ELF5 = target: T11, ELF5 (Homo sapiens, UniProt Q9UKW6-2 1-255); conditions: protein: recombinant; tags: N-terminal GST; dsDNA, one strand shown
# T11 sequence: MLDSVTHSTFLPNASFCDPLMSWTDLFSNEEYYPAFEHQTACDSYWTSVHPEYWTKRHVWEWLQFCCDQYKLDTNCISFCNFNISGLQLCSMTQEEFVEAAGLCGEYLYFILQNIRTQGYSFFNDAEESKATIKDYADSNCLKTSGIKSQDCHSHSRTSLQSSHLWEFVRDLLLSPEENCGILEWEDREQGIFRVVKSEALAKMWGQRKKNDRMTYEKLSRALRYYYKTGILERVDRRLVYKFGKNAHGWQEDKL
# Summary of the method: as §1
# ETV3 = target: T12, ETV3 (Homo sapiens, UniProt P41162-2 1-143); conditions: protein: recombinant; tags: N-terminal GST; dsDNA, one strand shown
# T12 sequence: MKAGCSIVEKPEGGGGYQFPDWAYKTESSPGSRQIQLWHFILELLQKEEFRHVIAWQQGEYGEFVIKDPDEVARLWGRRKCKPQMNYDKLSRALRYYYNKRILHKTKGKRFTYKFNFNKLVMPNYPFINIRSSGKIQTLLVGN
# Summary of the method: as §1
# ETV6 = ETV6 (Homo sapiens, UniProt P41212 1-452); conditions: protein: recombinant; tags: N-terminal GST; dsDNA, one strand shown
# Chain of ETV6 (P41212 whole entry): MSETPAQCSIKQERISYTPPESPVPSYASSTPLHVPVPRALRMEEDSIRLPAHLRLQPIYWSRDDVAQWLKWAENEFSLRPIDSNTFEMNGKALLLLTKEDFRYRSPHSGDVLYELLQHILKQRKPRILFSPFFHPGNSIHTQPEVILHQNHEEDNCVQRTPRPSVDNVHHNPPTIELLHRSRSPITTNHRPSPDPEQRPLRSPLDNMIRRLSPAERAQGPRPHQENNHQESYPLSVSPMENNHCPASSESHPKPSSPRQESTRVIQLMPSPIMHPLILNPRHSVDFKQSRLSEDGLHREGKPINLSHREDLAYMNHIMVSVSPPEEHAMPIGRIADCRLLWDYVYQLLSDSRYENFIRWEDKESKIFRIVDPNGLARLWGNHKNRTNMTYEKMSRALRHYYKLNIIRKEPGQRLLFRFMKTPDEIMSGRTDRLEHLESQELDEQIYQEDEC
# Summary of the method: as §1
sequence,measurement,setting,value
TTCTTT,binding signal,FEV,"1.19 fold enrichment (6-mer frequency, TF over GST control)"
same,binding signal,ETV5,"1.14 fold enrichment (6-mer frequency, TF over GST control)"
same,binding signal,HSF1,"1.7 fold enrichment (6-mer frequency, TF over GST control)"
same,binding signal,SPIC,"1.2 fold enrichment (6-mer frequency, TF over GST control)"
same,binding signal,ELF4,"1.28 fold enrichment (6-mer frequency, TF over GST control)"
same,binding signal,ELK4,"1.25 fold enrichment (6-mer frequency, TF over GST control)"
same,binding signal,ETV2,"1.27 fold enrichment (6-mer frequency, TF over GST control)"
same,binding signal,ELF3,"1.28 fold enrichment (6-mer frequency, TF over GST control)"
same,binding signal,CRX,"1.44 fold enrichment (6-mer frequency, TF over GST control)"
same,binding signal,ETV1,"1.29 fold enrichment (6-mer frequency, TF over GST control)"
same,binding signal,ERF,"1.08 fold enrichment (6-mer frequency, TF over GST control)"
same,binding signal,ETV3L,"1.27 fold enrichment (6-mer frequency, TF over GST control)"
same,binding signal,ETS2,"1.32 fold enrichment (6-mer frequency, TF over GST control)"
same,binding signal,SPDEF,"1.08 fold enrichment (6-mer frequency, TF over GST control)"
same,binding signal,ETV7,"1.24 fold enrichment (6-mer frequency, TF over GST control)"
same,binding signal,ELF5,"1.13 fold enrichment (6-mer frequency, TF over GST control)"
same,binding signal,ETV3,"1.2 fold enrichment (6-mer frequency, TF over GST control)"
same,binding signal,ETV6,"1.14 fold enrichment (6-mer frequency, TF over GST control)"

# From PMC7862700, “An all-to-all approach to the identification of sequence-specific readers for epigenetic DNA modifications on cytosine”
